Measured values taken from ChEMBL document CHEMBL3988442, “University of Dundee, Small-Polar-MMV Screening Library” (2021).

target: AMP-activated protein kinase, AMPK (Homo sapiens) (UniProt P54646+O43741+P54619+Q9UGJ0+Q9Y478+Q13131+Q9UGI9); experiment: AMP-dependent Kinase enzyme assay. An in vitro enzyme assay that detects ADP turnover that is directly proportional to AMPK activity. This uses naive AMPK that is activated during the assay with MK-8722; format: functional; parameters: scale not given: direction of the effect not stated beside the values; details: 30 µM

| Structure (SMILES) | Percent Effect [%] |
| --- | --- |
| O=C(NC1CC1)c1cnc2n1CCCC2 | -4.04 |
| c1ccc(C2CN(C3CC3)CC3(CCN(Cc4cscn4)CC3)C2)cc1 (stereo unspecified) | 4.81 |
| CCCN(CCc1ccccn1)C(=O)Cn1cc(C)cn1 | 3.83 |
| CCc1ccccc1OCCN(C)C(=O)CCN1CCCCO1 | 0.981 |
| CCCc1n[nH]c(=O)n1Cc1ccc(OC)cc1 | 3.68 |
| COc1ccc(NCCC(=O)NCc2cccnc2N(C)C)cc1 | 22.9 |
| CO[C@@H]1CCC[C@@H](NC(=O)c2cccc(F)c2)[C@H]1O | 10.3 |
| Cc1noc(C)c1CN1CCCC1c1nnc2ccccn12 (stereo unspecified) | -3.49 |
| CN(C)CC(=O)N1CCN(c2cc(N3CCCC3CO)ncn2)CC1 (stereo unspecified) | -7.31 |
| CNc1ccc(C2CN(c3cc(C)ncn3)CCO2)nc1 (stereo unspecified) | 10.8 |
| CCc1nccn1CC1CCCN1S(=O)(=O)N1CCCOCC1 (stereo unspecified) | 15.2 |
| CC(C)[C@H]1CN(Cc2nccn2C)C[C@@H]1NC(=O)CCS(C)(=O)=O | 1.59 |
| Cc1nnc(CN(Cc2cccc3c2OCO3)CC2CCCO2)n1C (stereo unspecified) | -6.12 |
| O=C(c1coc(-c2ccccc2)n1)N1CCCC1 | 5.08 |
| CNC(=O)c1sc2ncccc2c1C1CCN(C(=O)CCOC)C1 (stereo unspecified) | 21.5 |
| Cc1nccc(CNC(=O)NC(c2ncc(C)s2)C2CC2)n1 (stereo unspecified) | 0.262 |
| COCCNC(=O)N1CCOCC1c1c(C)nn(C)c1C (stereo unspecified) | -0.499 |
| CN(Cc1cn(C2CCNCC2)nn1)CC1CCCO1 (stereo unspecified) | 3.31 |
| CC(C(=O)Nc1cccc(C(F)(F)F)c1)N(C)CCN1CCOCC1 (stereo unspecified) | 8.76 |
| CS(=O)(=O)N1CCN(c2cc(N3CCCC3CO)ncn2)CC1 (stereo unspecified) | -5.51 |
| N#CC1(NC(=O)c2cc(Cl)ccc2OC(F)F)CCOCC1 | -2.23 |
